Screening results: PubChem, National Center for Advancing Translational Sciences (NCATS)
Marburg entry inh: inhibitors of Marburg virus binding or cell entry | Marburg virus pseudotyped entry inhibition, cell reporter | Potency, µM (doses to about 37.8 µM), for inactives: at the top dose activity change, negative = inhibition, actives largely listed as inhibitors | hit rate 1.8% among 300,000 | AID 540276; calls by dose curve; tested in HEK293 cells; further: potency means the concentration at half of the fitted maximal effect; on the % scale 0 is the no-effect control and ±100 the full control effect
CHX counter: counter-screen for Shiga toxin inhibitors: cycloheximide protein synthesis inhibition | cell reporter, cycloheximide protein synthesis inhibition counterscreen | max response, % | hit rate 12% among 300,000; in the data active means max response mostly above about 13%, no sharp cut-off; inactive means mostly below about 14%; further: read at 38.3 µM for the half of the compounds with a filed dose; 0% is about no effect
LASV entry inh: inhibitors of Lassa virus binding or cell entry; Potency, µM (titrated, usually from 37.9 µM), without a hit: at the top dose activity change, negative = inhibition, hits mostly inhibitors; Lassa virus pseudotype entry inhibition, cell reporter; AID 540256; hit rate 1.2% among 300,000; calls by dose curve; tested in HEK293 cells; further: potency means the concentration at half of the fitted maximal effect; on the % scale 0 is the no-effect control and ±100 the full control effect; nearly all actives have a fitted effect of over 50% in size
Shiga toxin inh: inhibitors of Shiga toxin in Vero cells. Vero cells, Shiga toxin protein synthesis inhibition reporter. inhibition, % at 38.7 µM. hit rate 9.2% among 290,000. AID 2315; in the data active means inhibition mostly above about 28%, no sharp cut-off; inactive means mostly below about 43%; further: 0% is about no effect
The depositor's hits bear a star; ? = inconclusive; / = no result given; + = active, no number; [ ] = dose if it differs, or a comment. Only some compounds are listed: those with a hit (about 12% of all), similar ones and a draw of the others.

SMILES	Marburg entry inh	CHX counter	LASV entry inh	Shiga toxin inh
Cc1ccc(NC(=O)C2=C(O)c3ccccc3N(C)S2(=O)=O)cc1	-5%[46.1 µM]	34*	-2%	44
Cc1c(-c2ccc(Cl)cc2Cl)nc2ccccc2c1C(=O)NCCN1CCOCC1	12%	-3	1%	-11
CCn1c(=O)c2c(nc(SCC(=O)NC3CCCC3)n2C)n(C)c1=O	-2%[46.1 µM]	-4	-10%	-3
CCOC(=O)c1ccc(N2C(=O)c3n[nH]c(C)c3C2c2cccnc2)cc1 (stereo unspecified)	-8%	-6	-16%	-7
COc1ccc2c(c1)CCc1c-2n[nH]c1C(=O)NCCC(C)C	/	43*	/	88*
C=CCN(c1ccccc1)S(=O)(=O)c1cccc(C(=O)Nc2ncccc2O)c1	0%[46.1 µM]	/	?	/
CSc1ncccc1C(=O)Nc1nc2ccc(S(C)(=O)=O)cc2s1	9%[46.1 µM]	15	-15%[46.1 µM]	35
O=C(CC(=O)Nc1ccc(Br)cc1)Nc1ccc(Br)cc1	/	-2	/	7
CC(=O)Nc1ccc(S(=O)(=O)NCCc2cn3nc(C)c(C)nc3n2)cc1	/	16	/	-1
CC(C)c1ccc(C(=O)CN2C(=O)NC3(CCc4ccccc43)C2=O)cc1 (stereo unspecified)	-5%	/	-24%	/
Cc1cc(C)c(C)c(S(=O)(=O)Nc2cccc(S(=O)(=O)Nc3ccccc3C(=O)O)c2)c1C	?	/	7%	/
N#C/C(=C\c1ccc(OCC(N)=O)cc1)c1ccccc1	-11%	39*	-1%	88*
CC(=O)N(CCC(c1ccco1)C(C)C)Cc1ccc(Cl)cc1 (stereo unspecified)	-25%[46.1 µM]	2	10µM*	-6
CCCCc1c(O)nc(SCC(=O)c2ccccc2)n(-c2ccccc2OC)c1=O	7%[46.1 µM]	-1	2%	-3
CC(/C=N/NC(=O)c1ccccc1F)=C\c1ccccc1	/	47*	/	107*
COc1ccc(/C=N/NC(=O)c2ccccc2)cc1CN1CCN(c2ccc(F)cc2)CC1	-4%	12*	1%	25
O=C(/C=C/c1ccc(F)cc1)N1CCN(c2ncccn2)CC1	-1%[46.1 µM]	24*	10%	71*
COc1ccc(NC(=O)O/N=C/c2ccc(N(C)C)cc2)cc1	?	33*	26%[46.1 µM]	57*
COc1ccc(C2=CCCC2)c(OC)c1	17%	/	?	/
Nc1ccc(SCC(=O)Nc2cccc([N+](=O)[O-])c2)cc1	3%	37*	?	51
CN(c1ccccc1C(=O)Nc1ccccc1-c1ccccc1)S(C)(=O)=O	/	-4	/	-8
COc1ccccc1/C=C/C=N/n1c(-c2ccc(C)cc2)n[nH]c1=S	?	-2	3.7µM*	-12
CCNC(=O)COc1ncnc2scc(-c3ccc(F)cc3)c12	-12%[46.1 µM]	-2	-12%[46.1 µM]	-7
Cc1ccc2oc(C(F)(F)C(F)F)cc(=O)c2c1	?	-3	14%	32
CN(c1ccc(O)cc1)S(=O)(=O)c1ccc2ccccc2c1	?	24*	12%	77*
SMILES	Marburg entry inh	CHX counter	LASV entry inh	Shiga toxin inh
CCC(C)n1c(=N)c(C(=O)NCc2ccco2)cc2c(=O)n3cc(C)ccc3nc21 (stereo unspecified)	1%[46.1 µM]	/	?	/
COc1ccc(O)c(C(=O)CC(=O)c2ccncc2)c1	?	/	-3%[46.1 µM]	/
Cc1ccc(-c2nnn3c2nc(NC(C)C)c2ccccc23)cc1	/	14*	/	20
CC1CCN(S(=O)(=O)c2cc3c4c(c2)C(C)C(=O)N4CCC3)CC1 (stereo unspecified)	/	7	-8%[46.1 µM]	-2
Cc1ccc(-n2c(Cl)c(Cl)nc(Cl)c2=O)cc1	?	-6	7.3µM*	-3
COc1ccc(CNc2ncc(-c3cccc([N+](=O)[O-])c3)n2C)c(OC)c1OC	/	-2	/	-5
O=C(NCCNC(=O)c1ccccc1F)c1ccccn1	9%[46.1 µM]	-3	-1%[46.1 µM]	3
CCCCN1C2=C(C(=O)CCC2)C(c2ccc(Cl)c(Cl)c2)C2=C1c1ccccc1C2=O (stereo unspecified)	?	10	2.3µM*	-15
C/C(Cn1nnc([N+](=O)[O-])n1)=N\NC(=O)c1ccc(O)cc1	/	23*	/	62*
CC(=O)Nc1cccc(C(=O)/C=C/c2cccs2)c1	-9%	54*	-19%	82*
COc1ccccc1Cn1c(=S)[nH]c2cc(C(=O)NCCN(C)C)ccc2c1=O	10µM*	-2	-1%[46.1 µM]	-5
CN1/C(=C\C=C2/C(=O)Oc3ccccc3C2=O)C(C)(C)c2ccccc21	-2%	39*	?	40*
S=C(NCc1ccncc1)Nc1ccc(Cl)c(Cl)c1	?	-4	-18%	-10
O=C(Nc1cccc2c1[nH]c1ccccc12)C(F)(F)F	?	6	?	21
O=C(N/N=C/c1cccc(OC(=O)c2ccc3c(c2)OCO3)c1)c1cncc(Br)c1	30%	49*	13%	56*
O=C1NC(CCc2ccccc2)C(=O)N1CCOc1cccc(Br)c1 (stereo unspecified)	-14%	9	7%	-17
COC(=O)C(=C/C=C/N1CCOCC1)C(=O)OC	/	1	/	3
CC(/C=N/NC(=O)c1ccccc1F)c1ccccc1 (stereo unspecified)	/	30*	/	165*
CC(=O)c1ccc2c(c1)OCO2	12%	-2	-1%	24
O=C(Nc1ccc(N2CCOCC2)nc1)c1cccs1	13%	38*	2%	57*
O=C1C=C(Nc2ccccc2)C(=O)c2ccccc21	/	48*	/	81*
Cc1ccc2nc(SCC(=O)NCc3ccc(F)cc3)nc(=O)n2c1	-2%	/	-4%	/
CCOCCCNC(=O)C(c1ccccc1)N(Cc1ccc2c(c1)OCO2)C(=O)c1ccccc1O (stereo unspecified)	-3%[46.1 µM]	-3	1%	-8
O=C1c2ccccc2C(=O)N1CCCC[C@]12Cc3ccccc3[C@H](O1)c1c(c3ccccc3oc1=O)O2	-29%[14.2 µM]	/	/	/
CCOc1ccc(-c2cc(-c3nc(-c4cc(OC)c(OC)c(OC)c4)no3)[nH]n2)cc1	/	/	-4%[46.1 µM]	/
SMILES	Marburg entry inh	CHX counter	LASV entry inh	Shiga toxin inh
C=CCc1ccc(OC(=O)NC2CCCCC2)c(OC)c1	?	28*	12%	71*
Cn1c(=O)c2c(-c3ccccc3)n3c(c2n(C)c1=O)C(c1ccccc1[N+](=O)[O-])Nc1ccccc1-3 (stereo unspecified)	6%[46.1 µM]	/	-12%[46.1 µM]	/
Cn1c2cc(C#N)sc2c2cnn(Cc3ccccc3F)c(=O)c21	/	-8	/	-14
Cc1ccc(-c2nc(C#N)c(NCCN3CCCCC3)o2)cc1	?	15*	10%	25*
Cc1cc(C)nc(NC(=O)CSc2nc3cc(Cl)ccc3s2)n1	?	13	8%	19
COc1cccc(OCc2cc(C(=O)N3C[C@H]4C[C@@H](C3)c3cccc(=O)n3C4)no2)c1	?	60*	-18%[46.1 µM]	52*
Cc1cc(-c2nn(-c3ccccc3F)cc2CN2CCN(c3ccncc3)CC2)c(C)s1	6.3µM*	-1	?	1
Cc1ccc(SCCC(=O)N2CCC(C(N)=O)CC2)cc1	30%	14*	16%	-6
O=C(NCc1n[nH]c(=S)n1-c1ccc(Br)cc1)c1ccc(S(=O)(=O)N2CCCCC2)cc1	?	-1	13%[46.1 µM]	4
COc1ccc(OC)c(-c2csc(NC(=O)c3ccc4c(c3)OCO4)n2)c1	-2%[46.1 µM]	18*	-20%	63*
CC1CCCCN1C(=O)Cn1cc(/C=C2/C(=O)Nc3ccccc32)c2ccccc21 (stereo unspecified)	1%	6	/	17
Cc1cc(C)n(-c2nc(Nc3ccccc3C(F)(F)F)nc(-n3nc(C)cc3C)n2)n1	10µM*	-4	?	-6
Cc1nc(NC(=O)CSc2ccc(-c3nc4ccccc4[nH]3)cn2)sc1C	?	2	21%	22
CCCOC(=O)c1cc(NC(=O)/C=C/c2ccccc2)ccc1O	/	17*	/	74*
CSc1ccccc1OCc1cc(C(=O)NCCN2CCCc3ccccc32)no1	?	33*	?	16
O=C(COc1ccccc1)NC(=S)Nc1cccc2cc(O)ccc12	/	-1	/	-5
CCOC(=O)c1cccc(NC(=O)c2cc(S(=O)(=O)N3CCCCCC3)cn2C)c1	/	/	6%[46.1 µM]	/
O=C(Cn1c(-c2ccccc2)c[n+]2ccsc12)c1ccc([N+](=O)[O-])cc1	?	21*	-17%	71*
CCCOC(=O)Nc1cc(OC)ccc1[N+](=O)[O-]	4%	25*	3%	23
COc1ccc(N2CCN(c3nc4ccccn4c(=O)c3C=O)CC2)cc1	25%	13*	-6%	16
